Screens deposited in PubChem by The Scripps Research Institute Molecular Screening Center.
CHO-K1 Ca ag: nonselective activator or artifact in parental CHO-K1 cells. Fluo-8 calcium fluorescence; scaled to maximal ATP response, vehicle zero. activation, % at 3 µM. 0.48% of 360,000 active. AID 602248; in the data active = activation above about 15%;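 note: untransfected CHO-K1 host cells lacking M1 receptor as counterscreen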
CHO-K1 Ca antag: nonselective inhibitor or artifact in parental CHO-K1 cells | ATP-induced calcium, Fluo-8 fluorescence | inhibition, % at 3 µM | 0.6% of 360,000 active | AID 602250;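 active = inhibition above a per-plate cutoff, the plate's mean sample inhibition plus 3 SD, cut at about 24% in these data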
CHO-K1 Ca PAM: counter-screen for M1 PAMs: effect in parental CHO-K1 cells. 0.02% of 360,000 active. activation, % at 3 µM. AID 602247. ATP EC20, Fluo-8 calcium fluorescence; 0% at ATP EC20, 100% at ATP max;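 active = activation above the run cutoff, the mean activation of all test compounds plus 3 SD, cut at about 40% in these data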;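 note: peak over basal fluorescence ratio in a 140 s read after ATP addition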
M1 antag: antagonists of human M1 muscarinic receptor; CHO-K1 hM1, Fluo-8 calcium fluorescence, ACh EC80 antagonist; 1.3% of 360,000 active; inhibition, % at 3 µM;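 active = percent inhibition above its own plate's cutoff, namely the mean of that plate's compound wells plus 3 SD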;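 note: peak over basal fluorescence ratio during 140 s after agonist addition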
Target sequence (P11229 whole entry, looked up): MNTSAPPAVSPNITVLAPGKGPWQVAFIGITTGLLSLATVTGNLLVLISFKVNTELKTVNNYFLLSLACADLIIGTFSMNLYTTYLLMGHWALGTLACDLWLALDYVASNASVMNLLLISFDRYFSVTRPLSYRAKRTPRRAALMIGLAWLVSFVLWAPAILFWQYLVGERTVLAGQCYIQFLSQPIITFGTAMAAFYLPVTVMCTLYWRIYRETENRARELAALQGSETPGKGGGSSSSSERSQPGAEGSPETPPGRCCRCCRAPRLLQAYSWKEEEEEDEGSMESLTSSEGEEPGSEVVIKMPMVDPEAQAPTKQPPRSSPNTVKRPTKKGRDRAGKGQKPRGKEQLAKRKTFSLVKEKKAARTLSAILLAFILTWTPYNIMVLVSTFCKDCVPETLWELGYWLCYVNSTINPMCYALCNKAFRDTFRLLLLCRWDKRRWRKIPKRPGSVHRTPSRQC
CHRM1 PAM: positive allosteric modulators of human M1 muscarinic receptor; activation, % at 3 µM; P11229; CHO-K1 hM1, Fluo-8 calcium fluorescence, ACh EC20; 0% = ACh EC20, 100% = maximal ACh; 0.088% of 360,000 active; in the data active = activation above about 19%, passing the limit was not always enough
CHRM1 agonist: activates human CHRM1 receptor. activation, % at 3 µM. P11229. CHO-K1 hM1, Fluo-8 calcium fluorescence, agonist mode; 0% DMSO, 100% acetylcholine EC100. 0.33% of 360,000 active;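 active = activation above the run's mean compound activation plus 3 SD, cut at about 16% in these data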;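 note: peak over basal fluorescence ratio within a 140 s kinetic read after compound addition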
Hits are given with their value. An excerpt weighted towards active compounds, which were near 2.3% of everything screened.

Screening COc1ccccc1N1CCN(C2CCCN(C(=O)CCc3ccccn3)C2)CC1 (stereo not drawn) returned CHO-K1 Ca ag inactive, CHO-K1 Ca antag inactive, CHO-K1 Ca PAM inactive, M1 antag inactive, CHRM1 PAM inactive and CHRM1 agonist inactive.
`Cc1ccc(CC(=O)Nc2cccc([N+](=O)[O-])c2)cc1` gave CHO-K1 Ca ag 18, CHO-K1 Ca antag inactive, CHO-K1 Ca PAM inactive, M1 antag inactive, CHRM1 PAM inactive and CHRM1 agonist inactive.
For Cc1ccc(NC(=O)c2ccc(Cl)c(S(=O)(=O)N3CCc4ccccc43)c2)nc1 the results were CHO-K1 Ca ag inactive, CHO-K1 Ca antag inactive, CHO-K1 Ca PAM inactive, M1 antag inactive, CHRM1 PAM inactive and CHRM1 agonist inactive.
`COc1ccc(-c2ccc(N3C(c4ccsc4)=Cc4ccc(F)cc4C3c3c[nH]c4ccccc34)cc2)cc1` (stereo not drawn) gave CHO-K1 Ca ag inactive, CHO-K1 Ca antag inactive and CHO-K1 Ca PAM inactive.
Screening O=C(c1ccc2c(=O)n3c(nc2c1)CCCCC3)N1CCN(C(c2ccccc2)c2ccccc2)CC1 returned CHO-K1 Ca ag inactive, CHO-K1 Ca antag inactive, CHO-K1 Ca PAM inactive, M1 antag 79, CHRM1 PAM inactive and CHRM1 agonist inactive.
O=C(COc1ccc2ccccc2c1Br)Nc1ccncc1 was read as CHO-K1 Ca ag 15, CHO-K1 Ca antag inactive, CHO-K1 Ca PAM inactive, M1 antag 30, CHRM1 PAM inactive and CHRM1 agonist inactive.
COCCNC(=O)C(c1ccc(C)o1)N(Cc1ccc(OC)cc1)C(=O)Cn1nnc2ccccc21 (stereo not drawn) was read as CHO-K1 Ca ag inactive, CHO-K1 Ca antag inactive, CHO-K1 Ca PAM inactive, M1 antag inactive, CHRM1 PAM inactive and CHRM1 agonist 23.1.
For COc1ccccc1C(=O)N/C(=C\c1cn(C)c2ccccc12)C(=O)NCCCn1ccnc1 the results were CHO-K1 Ca ag inactive, CHO-K1 Ca antag inactive, CHO-K1 Ca PAM inactive, M1 antag inactive, CHRM1 PAM inactive and CHRM1 agonist inactive.
For CCCC(=O)N1CCCC1(C)C(=O)Nc1cc(OC)c(OC)c(OC)c1 (stereo not drawn) the results were CHO-K1 Ca ag inactive, CHO-K1 Ca antag inactive, CHO-K1 Ca PAM inactive, M1 antag inactive, CHRM1 PAM inactive and CHRM1 agonist inactive.
Screening CC(=O)N1CCN(C(=O)c2ccc(Cl)c(S(=O)(=O)N3CCc4ccccc43)c2)CC1 returned CHO-K1 Ca ag inactive, CHO-K1 Ca antag inactive, CHO-K1 Ca PAM inactive, M1 antag inactive, CHRM1 PAM inactive and CHRM1 agonist inactive.
Screening Fc1ccccc1CNc1ncnc2sccc12 returned CHO-K1 Ca ag inactive, CHO-K1 Ca antag inactive, CHO-K1 Ca PAM inactive, M1 antag inactive, CHRM1 PAM inactive and CHRM1 agonist inactive.
Screening Cc1cccn2c(=O)c(/C=C(\C#N)C(=O)NCc3ccco3)c(N3CCCC(C)C3)nc12 (stereo not drawn) returned CHO-K1 Ca ag inactive, CHO-K1 Ca antag inactive, CHO-K1 Ca PAM inactive, M1 antag inactive, CHRM1 PAM inactive and CHRM1 agonist inactive.
For CCN(CC1CCCN(CCc2cccc(F)c2)C1)C(=O)c1cc2ccccc2o1 (stereo not drawn) the results were CHO-K1 Ca ag inactive, CHO-K1 Ca antag inactive, CHO-K1 Ca PAM inactive, M1 antag 53, CHRM1 PAM inactive and CHRM1 agonist inactive.
Cc1cc[n+](C(C)C(=O)c2ccc(-c3ccccc3)cc2)cc1 (stereo not drawn) was read as CHO-K1 Ca ag inactive, CHO-K1 Ca antag inactive, CHO-K1 Ca PAM inactive, M1 antag 58.0, CHRM1 PAM inactive and CHRM1 agonist inactive.
Screening COCCn1c(SCC(=O)NNC(=O)Cc2ccccc2)nc2ccccc2c1=O returned CHO-K1 Ca ag inactive, CHO-K1 Ca antag 25, CHO-K1 Ca PAM inactive, M1 antag inactive, CHRM1 PAM inactive and CHRM1 agonist inactive.
`CCOC(=O)c1c(NC(=O)CSc2nnc(-c3ccccc3C)n2C)sc(C(C)=O)c1C` gave CHO-K1 Ca ag inactive, CHO-K1 Ca antag inactive, CHO-K1 Ca PAM inactive, M1 antag 46, CHRM1 PAM inactive and CHRM1 agonist inactive.
For CCN1CCN(c2ccc(NC(=O)c3ccc(Cl)c(N4CCCC4=O)c3)cc2)CC1 the results were CHO-K1 Ca ag inactive, CHO-K1 Ca antag inactive, CHO-K1 Ca PAM inactive, M1 antag 23, CHRM1 PAM inactive and CHRM1 agonist inactive.
